From PubChem BioAssay (EPA / NIEHS)
Several values for one entry are separate records, joined by “and”; a condition that tells them apart may be missing. Equal values may be shown once. Inconclusive results are not listed. Some compounds were tested as several samples or in several runs, with calls that do not always agree. Activity calls are given as the source filed them. Rule for the calls, unless noted: active = hit-call score of the fitted dose curve at least 0.9, where 1 is the maximum; inactive = score below 0.9.

Assays:
[1] = BSK_BT_PBMCCytotoxicity: PBMC Cytotoxicity Assessment in the BioMAP Diversity Plus: BT Assay (AID 2284225); settings: primary human B cells with PBMC;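 note: PBMC viability measured by Alamar Blue dye reduction fluorescence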
Outline: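 75,000 cells/well; cpd 1 h → SEB + TSST-1 (20 ng/mL final each) → 90 h → Alamar Blue 6 h → fluor. 546/580 nm. DMSO = neg. control/baseline.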

[2] = read-out: Secreted IgG (sIgG), gene 3500; assay: BSK_BT_sIgG: BioMAP Diversity Plus: BT Assay for Secreted IgG (sIgG) Biomarker Activity (AID 2284226); settings: primary human B cells with PBMC
Outline: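 Secreted IgG from a human primary B cell–PBMC co-culture was measured by ELISA 24 hours after dosing, with DMSO defining baseline activity.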

[3] = BSK_BT_Bcell_Proliferation: Viability Assessment in the BioMAP Diversity Plus: BT Assay for B cell Proliferation (AID 2284227); settings: primary human B cells with PBMC
Outline: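 Read-out is absorbance at 560 nm from sulforhodamine B staining of total protein, reflecting relative cell numbers in a human B cell and PBMC co-culture after 72 h of chemical exposure. Values were referenced to DMSO.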

[4] = read-out: Interleukin 6 (IL6), IL6 (gene 3569); assay: BSK_BT_xIL6: BioMAP Diversity Plus: BT Assay for Interleukin 6 (IL6) Biomarker Activity (AID 2284228); settings: primary human B cells with PBMC
Outline: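 Secreted IL-6 in the primary human B cell plus PBMC system, measured by Luminex at 24 h post-chemical, DMSO as baseline. Alamar Blue viability: 75,000 cells/well, chemical 1 h before SEB/TSST-1 (20 ng/mL each), 90 h, then 6 h dye.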

[5] = read-out: Interleukin 17A (IL17A), IL17A (gene 3605); assay: BSK_BT_xIL17A: BioMAP Diversity Plus: BT Assay for Interleukin 17A (IL17A) Biomarker Activity (AID 2284229); settings: primary human B cells with PBMC
Outline: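 Luminex xMAP quantification of secreted IL-17A after 24 h chemical exposure of a primary human B cell/PBMC co-culture. Signal increases fitted relative to DMSO negative control.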

[6] = read-out: Tumor necrosis factor (Homo sapiens) (UniProt P01375); assay: BSK_BT_xTNFa: BioMAP Diversity Plus: BT Assay for Tumor necrosis factor alpha (TNF-alpha) Biomarker Activity (AID 2284230); settings: primary human B cells with PBMC
Outline: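 Human primary co-culture of B cells and peripheral blood mononuclear cells; TNF-alpha in supernatant, 24 h post-dose, Luminex multiplex; DMSO = baseline.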

[7] = read-out: Collagen I, COL1A1 (gene 1277); assay: BSK_MyoF_CollagenI: BioMAP Diversity Plus: MyoF Assay for Collagen I Biomarker Activity (AID 2284238); settings: primary human lung fibroblasts
Outline: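 Collagen I levels measured by ELISA on human lung fibroblast cultures 24 h post-dosing, with curve fitting in the positive direction relative to DMSO; SRB staining of parallel wells marked cytotoxicity.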

[8] = read-out: Collagen III, COL3A1 (gene 1281); assay: BSK_MyoF_CollagenIII: BioMAP Diversity Plus: MyoF Assay for Collagen III Biomarker Activity (AID 2284239); settings: primary human lung fibroblasts
Outline: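 Collagen III biomarker quantified by ELISA in human lung fibroblast cultures 24 h after dosing. Activity fitted in the positive direction against DMSO as baseline.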

[9] = read-out: Interleukin 17F (IL17F), IL17F (gene 112744); assay: BSK_BT_xIL17F: BioMAP Diversity Plus: BT Assay for Interleukin 17F (IL17F) Biomarker Activity (AID 2284243); settings: primary human B cells with PBMC
Outline: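 Human B cells co-cultured with PBMC; secreted IL-17F quantified by LumineX xMAP 24 hours after chemical dosing. Activity fitted in the positive direction against DMSO negative control as baseline.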

[10] = read-out: Actin alpha 1 (ACTA1), ACTA1 (gene 58); assay: BSK_MyoF_ACTA1: BioMAP Diversity Plus: MyoF Assay for Actin alpha 1 (ACTA1) Biomarker Activity (AID 2284244); settings: primary human lung fibroblasts
Outline: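 Measured by ELISA: alpha-smooth muscle actin in human primary lung fibroblasts 24 h after dosing, with DMSO as baseline and upward signal change as the fitted direction.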

[11] = read-out: Interleukin 2 (IL2), IL2 (gene 3558); assay: BSK_BT_xIL2: BioMAP Diversity Plus: BT Assay for Interleukin 2 (IL2) Biomarker Activity (AID 2284245); settings: primary human B cells with PBMC
Outline: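 Secreted interleukin-2 from human B cell/PBMC co-cultures, measured 24 h post-dosing by Luminex multiplex immunoassay. Upward-direction curve fitting against DMSO baseline.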

[12] = CCTE_Mundy_HCI_Cortical_NOG_NeuronCount: CCTE's Neurite Outgrowth Assay in rat cortical cells for Neuron Count, Mundy Lab (AID 2284236; active = hit-call score of the fitted dose curve at least 0.9, where 1 is the maximum;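 note: neurons counted by imaging betaIII-tubulin and Hoechst stained cortical cells; cells exposed to compound for about 48 hours before fixation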)
Outline: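 Read-out: neuron number by high-content imaging of betaIII-tubulin (Alexa Fluor-488) and Hoechst-labelled rat primary cortical cells.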

[13] = CCTE_Mundy_HCI_Cortical_NOG_BPCount: CCTE's Neurite Outgrowth Assay in rat cortical cells for Branch Point Count, Mundy Lab (AID 2284237);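 for AC50: branch points counted about two days after chemical exposure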
Outline: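 Measured 50.33 h after dosing, this morphology endpoint uses rat primary cortical cultures labelled for betaIII-tubulin. Branch points are quantified by high-content imaging, with DMSO as negative control and baseline.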

[14] = CCTE_Mundy_HCI_Cortical_Synap_Neur_Matur_NeuronCount: CCTE's Synaptogenesis and Neurite Maturation Assay in rat cortical cells for Neuron Count, Mundy Lab (AID 2284242; active = hit-call score of the fitted dose curve at least 0.9, where 1 is the maximum;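 note: neuron number from Hoechst nuclei and MAP2 staining by high-content imaging; hits reduce neuron count versus DMSO baseline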)
Outline: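 Imaging-based neuron count in rat cortical cultures after chemical exposure from DIV 7 to DIV 12, with AraC added at DIV 5. Activity is fitted relative to DMSO.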

[15] = CCTE_Mundy_HCI_hNP1_Pro_ResponderAvgInten: CCTE's Proliferation Assay in human neuroprogenitor cells, Mundy Lab (AID 2284224; active = hit-call score of the fitted dose curve at least 0.9, where 1 is the maximum;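 note: human neural progenitor cells hNP1 derived from WA09 embryonic stem cells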)
Outline: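 Proliferation read as average intensity of BrdU-positive cells, imaged at 26.25 h post-dosing: chemical exposure started after 40–44 h culture, BrdU during final 4 h, paraformaldehyde fixation. Positive-direction fit relative to DMSO.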

[16] = UKN2_HCS_IMR90_cell_viability: Viability Assessment in the University of Konstanz (UKN) Leist Lab Neural Crest Cell Migration Assay in human induced IMR90 Pluripotent Stem Cells (UKN2) (AID 2284233);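 note: viability of neural crest cells differentiated from IMR90 iPSC measured by calcein-AM fluorescence imaging; cells exposed to compound for 24 h after a 24 h migration phase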
Outline: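 Neural crest cells derived from IMR90 iPSC migrate into a stopper-free zone for 24 h in EGF/FGF medium, then are exposed to compound for 24 h. Viability assessed by calcein-AM and Hoechst staining with high-content imaging, fitted bidirectionally versus DMSO.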

[17] = CCTE_Mundy_HCI_hNP1_Casp3_7: CCTE's Caspase-Glo 3/7 Assay in human neuroprogenitor cells for Apoptosis, Mundy Lab (AID 2284240)
Outline: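 Luminescent caspase-3/7 readout, 26.5 h post-dose, in human neural progenitor cells from WA09 embryonic stem cells. Cells grew 40–44 h at 37 °C, 5% CO2 before chemical addition. Activity analysed as signal increase over DMSO baseline.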

[18] = CCTE_Mundy_HCI_hNP1_CellTiter: CCTE's Cell Titer-Glo 2 Assay in human neuroprogenitor cells for Viability, Mundy Lab (AID 2284241; active = hit-call score of the fitted dose curve at least 0.9, where 1 is the maximum;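 for AC50: a hit is a drop in ATP luminescence versus DMSO meaning reduced viability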)
Outline: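 Viability read as luminescent ATP content (CellTiter-Glo, 30 min room temperature) twenty-four hours after dosing, relative to DMSO. Cells: WA09-derived hNP1 neuroprogenitors on poly-L-ornithine/laminin, plated 40 to 44 hours before chemical.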

Measured: AC50

Tumor necrosis factor (Homo sapiens), sequence (P01375 whole entry, looked up): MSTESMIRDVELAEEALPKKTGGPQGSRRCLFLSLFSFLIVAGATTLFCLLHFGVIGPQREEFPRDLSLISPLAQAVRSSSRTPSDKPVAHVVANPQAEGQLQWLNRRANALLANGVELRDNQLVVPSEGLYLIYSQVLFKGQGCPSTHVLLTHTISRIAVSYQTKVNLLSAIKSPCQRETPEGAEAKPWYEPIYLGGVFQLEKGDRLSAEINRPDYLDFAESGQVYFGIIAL

C=CC(=O)OCC(CC)(COC(=O)C=C)COC(=O)C=C
active: [1] 2.98 µM | [2] 0.516 µM | [3] 2.36 µM | [4] 1.46 µM | [5] 2.18 µM | [6] 2.61 µM | [7] 4.69 µM | [8] 4.87 µM | [9] 1.87 µM | [10] 2.93 µM | [11] 2.34 µM

CC(C)(C)c1ccccc1OP(=O)(Oc1ccccc1)Oc1ccccc1
active: [2] 13.5 µM | [3] 28.6 µM | [4] 29.2 µM | [5] 24 µM | [6] 36.7 µM | [12] 26.2 µM | [13] 17.5 µM | [7] 28.3 µM | [8] 25.2 µM | [14] 3.09 µM | [9] 29 µM | [10] 20 µM | [11] 28.2 µM
inactive: [1]

CCOP(=S)(OCC)SCn1nnc2ccccc2c1=O
active: [2] 20 µM | [9] 24 µM
inactive: [1] | [3] | [4] | [5] | [6] | [7] | [8] | [10] | [11]

CCCCC(CC)COC(=O)c1c(Br)c(Br)c(Br)c(Br)c1C(=O)OCC(CC)CCCC (configuration not stated)
not listed: [12] | [13] | [14] | [15] | [16] | [17] | [18]
inactive: all other assays above

O=C(O)C(F)(OC(F)(F)C(F)(F)C(F)(F)F)C(F)(F)F (configuration not stated)
inactive: [15] | [1] | [2] | [3] | [4] | [5] | [6] | [16] | [13] | [7] | [8] | [17] | [18] | [9] | [10] | [11]
active: [1] 0.22 µM | [3] 220 nM and 291 nM | [6] 6.18 µM | [14] 6.27 µM

OCC(F)(F)OC(F)(F)C(F)(F)OC(F)(F)C(F)(F)OC(F)(F)CO
inactive: [1] | [3] | [4] | [5] | [6] | [7] | [8] | [11]
active: [2] 30 µM | [4] 38.4 µM | [9] 22.8 µM and 20.7 µM | [10] 20.5 µM and 30 µM

C=CC(=O)OCC(F)(F)C(F)F
active: [1] 30 µM and 23.6 µM | [2] 43 µM and 48.8 µM | [3] 22.3 µM and 36.2 µM | [4] 34.1 µM and 31.7 µM | [5] 30 µM and 31.8 µM | [6] 30 µM and 29.8 µM | [7] 46.7 µM and 44.9 µM | [8] 48.7 µM | [9] 12.4 µM and 21.8 µM | [10] 48.8 µM and 46.5 µM | [11] 30.6 µM and 34.5 µM
inactive: [15] | [8] | [17] | [18]

Cc1c([N+](=O)[O-])cc2c(c1[N+](=O)[O-])C(C)(C)CC2(C)C
active: [1] 33.2 µM | [2] 20 µM | [3] 20 µM | [6] 29.5 µM | [9] 20 µM | [11] 20 µM
inactive: [4] | [5] | [7] | [8] | [10]

CO/N=C(/C(=O)OC)c1ccccc1COc1ccccc1C
active: [16] 9.92 µM | [12] 13.4 µM | [13] 14.2 µM | [17] 33.2 µM | [18] 82.5 µM | [14] 2.98 µM
inactive: [15]

CCOc1ccc(C(C)(C)COCc2cccc(Oc3ccccc3)c2)cc1
active: [14] 15 µM
inactive: [15] | [13] | [17] | [18]
